Laboratory results taken from PMC7862700, “An all-to-all approach to the identification of sequence-specific readers for epigenetic DNA modifications on cytosine”.

Legend:
Assay in all cases: DAPPL (digital affinity profiling via proximity ligation, sequencing); 10 mM Tris-HCl pH 7.5, 50 mM NaCl, 1 mM DTT, 4% glycerol, room temperature, 30 min; GST-TFs on glutathione beads, 16-mer random dsDNA library, 0.1% formaldehyde crosslink after washing; high values mean tight binding
Details in all cases: protein: recombinant; tags: N-terminal GST; dsDNA, one strand shown
FLI1 = target: T1, FLI1 (Homo sapiens, UniProt Q01543 1-452)
T1 sequence: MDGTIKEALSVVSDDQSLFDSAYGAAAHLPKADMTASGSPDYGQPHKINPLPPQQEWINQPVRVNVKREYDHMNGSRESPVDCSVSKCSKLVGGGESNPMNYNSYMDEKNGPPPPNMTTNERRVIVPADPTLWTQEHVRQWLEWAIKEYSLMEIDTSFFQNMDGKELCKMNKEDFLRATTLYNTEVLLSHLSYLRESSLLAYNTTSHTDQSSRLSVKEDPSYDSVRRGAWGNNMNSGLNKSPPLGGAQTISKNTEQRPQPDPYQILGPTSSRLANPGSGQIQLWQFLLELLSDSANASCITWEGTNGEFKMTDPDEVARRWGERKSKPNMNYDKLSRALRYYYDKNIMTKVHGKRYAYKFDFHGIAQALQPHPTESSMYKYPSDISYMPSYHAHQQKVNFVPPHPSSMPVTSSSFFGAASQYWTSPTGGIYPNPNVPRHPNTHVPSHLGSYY
In short: (§1)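 Human transcription factors fused to GST were expressed in yeast, captured on glutathione beads, given DNA barcodes and pooled with a GST-only negative control. Pools were incubated with 200 nmole of a 16-mer random double-stranded DNA library in Tris/NaCl/DTT/glycerol buffer at room temperature for 30 min. They were then washed, crosslinked with 0.1% formaldehyde, proximity-ligated (BsaI/T4 ligase, 1 h, 37 °C), PCR-amplified and sequenced on an Illumina NextSeq500. Binding signal is each 6-mer's read frequency for a factor divided by its frequency for the GST control.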

ELK1 = target: T2, ELK1 (Homo sapiens, UniProt P19419 1-428)
T2 sequence: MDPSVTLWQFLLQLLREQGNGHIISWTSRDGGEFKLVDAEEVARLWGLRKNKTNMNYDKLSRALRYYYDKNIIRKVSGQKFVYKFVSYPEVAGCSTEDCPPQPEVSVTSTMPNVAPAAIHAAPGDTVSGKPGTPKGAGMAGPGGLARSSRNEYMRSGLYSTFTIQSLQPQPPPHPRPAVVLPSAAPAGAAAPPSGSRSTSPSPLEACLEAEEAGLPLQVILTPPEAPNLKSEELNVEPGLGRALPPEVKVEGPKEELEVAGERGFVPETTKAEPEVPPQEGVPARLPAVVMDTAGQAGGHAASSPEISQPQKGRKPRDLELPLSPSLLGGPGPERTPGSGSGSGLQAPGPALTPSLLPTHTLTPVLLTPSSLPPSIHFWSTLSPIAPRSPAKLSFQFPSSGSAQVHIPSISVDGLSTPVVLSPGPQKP
In short: as §1

GABPA = target: T3, GABPA (Homo sapiens, UniProt Q06546 1-454)
T3 sequence: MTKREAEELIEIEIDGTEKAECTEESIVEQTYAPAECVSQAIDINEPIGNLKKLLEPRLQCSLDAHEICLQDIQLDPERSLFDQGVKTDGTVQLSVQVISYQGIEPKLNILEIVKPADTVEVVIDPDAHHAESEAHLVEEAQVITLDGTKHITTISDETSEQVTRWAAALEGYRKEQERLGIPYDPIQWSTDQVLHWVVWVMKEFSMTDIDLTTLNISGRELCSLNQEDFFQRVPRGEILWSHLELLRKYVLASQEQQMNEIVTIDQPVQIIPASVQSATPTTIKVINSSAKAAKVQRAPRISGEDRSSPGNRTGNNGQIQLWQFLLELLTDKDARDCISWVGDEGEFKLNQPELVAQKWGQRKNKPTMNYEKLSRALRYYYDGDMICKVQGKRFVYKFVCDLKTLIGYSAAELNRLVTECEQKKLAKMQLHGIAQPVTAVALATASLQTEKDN
In short: as §1

ERG = target: T4, ERG (Homo sapiens, UniProt P11308 1-479)
T4 sequence: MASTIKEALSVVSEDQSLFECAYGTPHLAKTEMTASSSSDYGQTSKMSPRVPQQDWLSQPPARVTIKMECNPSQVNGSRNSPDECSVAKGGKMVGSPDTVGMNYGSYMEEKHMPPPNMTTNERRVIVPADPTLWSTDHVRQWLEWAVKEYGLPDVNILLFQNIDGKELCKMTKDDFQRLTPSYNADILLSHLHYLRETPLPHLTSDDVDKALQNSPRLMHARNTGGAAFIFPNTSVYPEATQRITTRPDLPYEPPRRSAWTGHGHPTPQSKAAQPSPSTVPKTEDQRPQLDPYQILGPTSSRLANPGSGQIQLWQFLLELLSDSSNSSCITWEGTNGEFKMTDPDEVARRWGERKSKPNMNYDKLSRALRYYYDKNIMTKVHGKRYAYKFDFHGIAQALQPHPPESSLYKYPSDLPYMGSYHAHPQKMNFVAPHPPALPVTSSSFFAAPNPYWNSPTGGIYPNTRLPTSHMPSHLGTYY
In short: as §1

ELF1 = ELF1 (Homo sapiens, UniProt P32519 1-619)
In short: as §1

EHF = target: T5, EHF (Homo sapiens, UniProt Q9NZC4 1-300)
T5 sequence: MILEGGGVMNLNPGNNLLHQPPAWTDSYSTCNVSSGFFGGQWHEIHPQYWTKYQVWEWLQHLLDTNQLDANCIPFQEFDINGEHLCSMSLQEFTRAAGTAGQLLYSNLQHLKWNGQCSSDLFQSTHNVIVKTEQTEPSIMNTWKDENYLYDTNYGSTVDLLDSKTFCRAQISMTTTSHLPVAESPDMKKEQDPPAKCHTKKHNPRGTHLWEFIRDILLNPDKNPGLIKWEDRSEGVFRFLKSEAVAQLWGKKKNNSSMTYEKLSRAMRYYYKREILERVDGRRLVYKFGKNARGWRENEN
In short: as §1

SPI1 = SPI1 (Homo sapiens, UniProt P17947 1-270)
In short: as §1

SPIB = SPIB (Homo sapiens, UniProt Q01892 1-262)
In short: as §1

ELK3 = target: T6, ELK3 (Homo sapiens, UniProt P41970 1-407)
T6 sequence: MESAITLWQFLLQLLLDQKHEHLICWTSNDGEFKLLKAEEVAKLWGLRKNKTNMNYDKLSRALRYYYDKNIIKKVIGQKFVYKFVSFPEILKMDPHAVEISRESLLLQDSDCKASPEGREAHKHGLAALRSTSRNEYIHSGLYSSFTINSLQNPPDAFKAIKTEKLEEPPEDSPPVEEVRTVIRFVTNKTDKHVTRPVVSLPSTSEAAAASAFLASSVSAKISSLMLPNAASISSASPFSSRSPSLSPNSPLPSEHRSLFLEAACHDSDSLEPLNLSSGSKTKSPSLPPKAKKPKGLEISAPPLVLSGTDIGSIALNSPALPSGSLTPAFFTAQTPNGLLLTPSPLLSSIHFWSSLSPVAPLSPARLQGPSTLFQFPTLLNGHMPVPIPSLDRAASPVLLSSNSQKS
In short: as §1

Sequence of SPIB (Q01892 whole entry): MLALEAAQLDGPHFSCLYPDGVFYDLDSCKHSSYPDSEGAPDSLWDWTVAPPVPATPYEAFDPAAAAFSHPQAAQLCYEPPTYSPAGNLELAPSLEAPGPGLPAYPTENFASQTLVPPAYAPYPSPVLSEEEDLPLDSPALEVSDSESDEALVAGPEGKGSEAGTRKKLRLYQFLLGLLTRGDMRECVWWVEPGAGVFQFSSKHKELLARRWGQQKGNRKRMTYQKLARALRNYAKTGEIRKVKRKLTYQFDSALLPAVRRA
Sequence of ELF1 (P32519 whole entry): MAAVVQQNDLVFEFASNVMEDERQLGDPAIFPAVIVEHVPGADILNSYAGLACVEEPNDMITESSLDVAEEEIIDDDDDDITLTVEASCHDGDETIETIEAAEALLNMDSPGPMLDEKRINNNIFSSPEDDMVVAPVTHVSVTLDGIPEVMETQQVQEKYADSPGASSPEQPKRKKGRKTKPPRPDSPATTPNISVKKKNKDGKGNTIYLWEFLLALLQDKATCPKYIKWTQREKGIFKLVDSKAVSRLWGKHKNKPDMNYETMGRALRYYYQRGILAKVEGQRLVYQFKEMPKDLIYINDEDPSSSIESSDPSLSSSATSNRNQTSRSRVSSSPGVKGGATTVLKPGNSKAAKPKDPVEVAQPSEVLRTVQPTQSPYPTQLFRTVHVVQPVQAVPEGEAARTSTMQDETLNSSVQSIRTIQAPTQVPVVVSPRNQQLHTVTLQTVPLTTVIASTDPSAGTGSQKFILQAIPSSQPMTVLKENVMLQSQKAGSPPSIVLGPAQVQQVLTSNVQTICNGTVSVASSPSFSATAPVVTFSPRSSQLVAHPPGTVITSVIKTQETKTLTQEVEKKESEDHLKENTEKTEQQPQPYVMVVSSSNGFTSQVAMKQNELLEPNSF

Row | Sequence | binding signal (FLI1) | binding signal (ELK1) | binding signal (GABPA) | binding signal (ERG) | binding signal (ELF1) | binding signal (EHF) | binding signal (SPI1) | binding signal (SPIB) | binding signal (ELK3)
1 | AGCCCC | 1.09 fold enrichment (6-mer frequency, TF over GST control) | 1.01 fold enrichment (6-mer frequency, TF over GST control) | 1.11 fold enrichment (6-mer frequency, TF over GST control) | 1.06 fold enrichment (6-mer frequency, TF over GST control) | 1.05 fold enrichment (6-mer frequency, TF over GST control) | 1.05 fold enrichment (6-mer frequency, TF over GST control) | 1.02 fold enrichment (6-mer frequency, TF over GST control) | 1.08 fold enrichment (6-mer frequency, TF over GST control) | 1.07 fold enrichment (6-mer frequency, TF over GST control)
2 | GTATGC | 1.22 fold enrichment (6-mer frequency, TF over GST control) | 1.24 fold enrichment (6-mer frequency, TF over GST control) | 1.17 fold enrichment (6-mer frequency, TF over GST control) | 1.11 fold enrichment (6-mer frequency, TF over GST control) | 1.2 fold enrichment (6-mer frequency, TF over GST control) | 1.14 fold enrichment (6-mer frequency, TF over GST control) | 1.23 fold enrichment (6-mer frequency, TF over GST control) | 1.2 fold enrichment (6-mer frequency, TF over GST control) | 1.13 fold enrichment (6-mer frequency, TF over GST control)
3 | CCCATC | 1.19 fold enrichment (6-mer frequency, TF over GST control) | 1.18 fold enrichment (6-mer frequency, TF over GST control) | 1.17 fold enrichment (6-mer frequency, TF over GST control) | 1.11 fold enrichment (6-mer frequency, TF over GST control) | 1.12 fold enrichment (6-mer frequency, TF over GST control) | 1.17 fold enrichment (6-mer frequency, TF over GST control) | 1.11 fold enrichment (6-mer frequency, TF over GST control) | 1.18 fold enrichment (6-mer frequency, TF over GST control) | 1.21 fold enrichment (6-mer frequency, TF over GST control)
4 | ACCGGA | 2.87 fold enrichment (6-mer frequency, TF over GST control) | 3.55 fold enrichment (6-mer frequency, TF over GST control) | 2.66 fold enrichment (6-mer frequency, TF over GST control) | 3.94 fold enrichment (6-mer frequency, TF over GST control) | 2.87 fold enrichment (6-mer frequency, TF over GST control) | 3.2 fold enrichment (6-mer frequency, TF over GST control) | 3.17 fold enrichment (6-mer frequency, TF over GST control) | 3.16 fold enrichment (6-mer frequency, TF over GST control) | 3.55 fold enrichment (6-mer frequency, TF over GST control)
5 | CATCCG | 2.09 fold enrichment (6-mer frequency, TF over GST control) | 2.2 fold enrichment (6-mer frequency, TF over GST control) | 1.86 fold enrichment (6-mer frequency, TF over GST control) | 2.45 fold enrichment (6-mer frequency, TF over GST control) | 1.86 fold enrichment (6-mer frequency, TF over GST control) | 2.19 fold enrichment (6-mer frequency, TF over GST control) | 2.01 fold enrichment (6-mer frequency, TF over GST control) | 2.29 fold enrichment (6-mer frequency, TF over GST control) | 2.5 fold enrichment (6-mer frequency, TF over GST control)
6 | AGTTTC | 1.23 fold enrichment (6-mer frequency, TF over GST control) | 1.28 fold enrichment (6-mer frequency, TF over GST control) | 1.29 fold enrichment (6-mer frequency, TF over GST control) | 1.3 fold enrichment (6-mer frequency, TF over GST control) | 1.27 fold enrichment (6-mer frequency, TF over GST control) | 1.34 fold enrichment (6-mer frequency, TF over GST control) | 1.22 fold enrichment (6-mer frequency, TF over GST control) | 1.24 fold enrichment (6-mer frequency, TF over GST control) | 1.46 fold enrichment (6-mer frequency, TF over GST control)
7 | CCATTA | 1.08 fold enrichment (6-mer frequency, TF over GST control) | 1.05 fold enrichment (6-mer frequency, TF over GST control) | 1.11 fold enrichment (6-mer frequency, TF over GST control) | 1.1 fold enrichment (6-mer frequency, TF over GST control) | 1.14 fold enrichment (6-mer frequency, TF over GST control) | 1.06 fold enrichment (6-mer frequency, TF over GST control) | 1.17 fold enrichment (6-mer frequency, TF over GST control) | 1.23 fold enrichment (6-mer frequency, TF over GST control) | 1.09 fold enrichment (6-mer frequency, TF over GST control)
8 | ACGGAA | 1.66 fold enrichment (6-mer frequency, TF over GST control) | 1.69 fold enrichment (6-mer frequency, TF over GST control) | 1.58 fold enrichment (6-mer frequency, TF over GST control) | 1.93 fold enrichment (6-mer frequency, TF over GST control) | 1.62 fold enrichment (6-mer frequency, TF over GST control) | 2 fold enrichment (6-mer frequency, TF over GST control) | 2.02 fold enrichment (6-mer frequency, TF over GST control) | 1.93 fold enrichment (6-mer frequency, TF over GST control) | 1.94 fold enrichment (6-mer frequency, TF over GST control)
